Assay in all cases: NCI-60 one-dose screen, 48 h (100 = growth as untreated, 0 = no growth, -100 = all killed)
The test system of experiment [1] is HCT-15 colon. The note with it: 10 µM unless noted.
For experiment [2], the system named is HT29 colon. The note with it: 10 µM unless noted.
Experiment [3] has as its system SNB-19 CNS. The note with it: 10 µM unless noted.
For experiment [4], the system named is U251 CNS. The note with it: 10 µM unless noted.
Experiment [5] has as its system PC-3 prostate. The note with it: 10 µM unless noted.
The test system of experiment [6] is SK-MEL-5 melanoma. To be noted: 10 µM unless noted.
Experiment [7] has as its system UACC-62 melanoma. The note with it: 10 µM unless noted.
Experiment [8] relates to LOX IMVI melanoma. The note with it: 10 µM unless noted.
For experiment [9], the system named is SK-MEL-28 melanoma. The note with it: 10 µM unless noted.
The subject of experiment [10] is SK-MEL-2 melanoma. The note with it: 10 µM unless noted.
The test system of experiment [11] is EKVX NSCLC. To be noted: 10 µM unless noted.
Experiment [12] relates to SN12C renal. The note with it: 10 µM unless noted.
For experiment [13], the system named is UO-31 renal. To be noted: 10 µM unless noted.
For experiment [14], the system named is TK-10 renal. To be noted: 10 µM unless noted.
Experiment [15] concerns ACHN renal. To be noted: 10 µM unless noted.
Experiment [16] relates to CAKI-1 renal. The note with it: 10 µM unless noted.
Experiment [17] has as its system A498 renal. To be noted: 10 µM unless noted.
Experiment [18] concerns CCRF-CEM leukemia. The note with it: 10 µM unless noted.
The subject of experiment [19] is MOLT-4 leukemia. To be noted: 10 µM unless noted.
The test system of experiment [20] is SNB-75 CNS. To be noted: 10 µM.

Molecules are shown by their SMILES. About 83,000 compounds went through this panel and 20% of them were active in at least one assay; those are over-represented in the sample as a whole.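 Plates (96-well) were seeded with cells, treated with compound at one concentration, and incubated for 48 hours before percent growth was determined.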 Values without a mark were called inactive. Active and inactive are the calls of the source. Rule for the calls: active = growth percent below 10; inactive = the rest.

`CCO/C=N/C1=C(C#N)C(c2ccc(Cl)cc2)c2c(c3ccc(C)cc3[nH]c2=O)O1` (centres undefined): the growth is 91.1% in experiment [1]; 80.5% in experiment [2]; 84.7% in experiment [3]; 90.3% in experiment [4]; 83.5% in experiment [5]; 87.1% in [6]. The growth was 67.6% in experiment [7]; 86.8% in experiment [8]; 101% in experiment [9]; 101% in experiment [10]; 69.5% in experiment [11]; 85.5% in experiment [12]. Further, the growth in [13] is 49.6%; in [14], 116%; in experiment [15] it was 78.5%; in [16], 49.7%; in experiment [17], 66.1%; in experiment [18], 87.3%. Moreover, the growth in [19] is 95.6%.

For the compound `CCCCCc1cc[n+](CC(=O)c2ccc([N+](=O)[O-])cc2)cc1`, the growth in experiment [1] is 94.4%; in experiment [2] it was 21.5%; in experiment [20], 89.6%; in experiment [3] it was 87.9%; in experiment [4], 48.4%; in experiment [5], 59.5%. Besides, the growth in experiment [6] was 22%; in experiment [7], 91.1%; in [8], 45.9%; in [9], 106%; in [10], 49.3%; in experiment [11], 72.8%. Besides, the growth is 90.9% in [12]; 72.1% in experiment [13]; 74.6% in experiment [14]; 103% in [15]; 113% in [16]; 101% in [17]. For the same compound, the growth in [18] was 89.2%; in experiment [19], 100%.

For `Cc1nn(-c2ccc([N+](=O)[O-])cc2)c2ncnc(NCCc3ccccc3)c12`, the growth in [1] was 95.4%; in [2], 103%; in experiment [20] it was 87.9%; in experiment [3] it was 97.2%; in experiment [4], 102%; in experiment [5], 88.7%. Further, the growth in [6] is 104%; in experiment [7], 90.5%; in experiment [8] it was 103%; in [9], 106%; in experiment [10] it was 110%; in experiment [11], 52.6%. Also, the growth is 102% in experiment [12]; 79.7% in [13]; 108% in experiment [14]; 99.8% in experiment [15]; 87.2% in experiment [16]; 81.7% in [17]. The values for the growth in experiment [18] and in [19] were 100% and 64.7%, respectively.

For the compound `Nc1cccc(-c2nc3sccn3c2-c2ccnc(NCCCNS(=O)(=O)c3cccc4ccccc34)n2)c1`, the growth in [1] is 25.4%; in [2], 20.6%; in [3], 55.6%; in experiment [4], 49.3%; in experiment [5], 31.2%; in experiment [6], 4.1% (active). The growth in experiment [7] is 22.2%; in experiment [8], 9.92% (active); in [9] it was 64.5%; in experiment [10] it was 36.3%; in experiment [11], 56.7%; in experiment [12], 39.3%. Besides, the growth in experiment [13] is 21.5%; in experiment [14], 76.5%; in [15], 31.6%; in [16] it was 34.9%; in experiment [17], 29.8%; in [18], 16.1%. Besides, the growth in experiment [19] was 10.3%.

In the case of `c1ccc(-c2cn(-c3ccccc3)c(-c3ccccc3)n2)cc1`, the growth in [1] is 60.9%; in experiment [2], 70.5%; in [20], 81.3%; in experiment [3], 85.6%; in [4] it was 56.4%; in experiment [5] it was 59.5%. For the same compound, the growth in experiment [6] is 108%; in experiment [7], 76.9%; in experiment [8] it was 69.3%; in [9], 98.9%; in experiment [10], 81.7%; in experiment [11] it was 89.1%. In addition, the growth in experiment [12] was 97.7%; in [13], 41.4%; in experiment [14], 81.8%; in [15] it was 91.1%; in [16] it was 98.4%; in experiment [17], 94.5%. Further, the growth in experiment [18] was -25.8% (active); in experiment [19], -13.3% (active).

As for `CN(C)CC(C(=O)c1ccccc1)c1ccccc1` (centres undefined), the growth is -37.7% (active) in [1]; -17.4% (active) in experiment [2]; 84.4% in [3]; 59.8% in experiment [4]; 38.3% in [5]; 64.2% in [6]. Also, the growth in experiment [7] was 34.8%; in experiment [8], 3.08% (active); in experiment [9], 61%; in [10], 34.7%; in experiment [11], 89.6%; in experiment [12], 31.2%. In addition, the growth was 41.3% in experiment [13]; -20% (active) in experiment [14]; -41.5% (active) in experiment [15]; -2.87% (active) in experiment [16]; 99.7% in experiment [17].

Regarding `Cc1nn(-c2ccc(Cl)cc2)c2ncnc(N/N=C/c3cccc([N+](=O)[O-])c3)c12`, the growth in experiment [1] is 100%; in [2], 90.7%; in [20], 99.2%; in experiment [3], 96.4%; in experiment [4], 82.3%; in experiment [5] it was 39%. Moreover, the growth in [6] was 105%; in [7], 109%; in experiment [8] it was 93.4%; in experiment [9], 105%; in experiment [10] it was 99%; in experiment [11], 84%. For the same compound, the growth was 101% in [12]; 72.3% in experiment [13]; 93.3% in experiment [14]; 108% in experiment [15]; 76.4% in experiment [16]; 85.5% in experiment [17]. Also, the growth in experiment [18] was 20.5%; in experiment [19], 15.4%.

In the case of `O=[N+]([O-])c1ccc(-c2cn(-c3ccccc3)c(-c3ccccc3)n2)cc1`, the growth in experiment [1] was 95.2%; in experiment [2], 98.6%; in experiment [20], 70.7%; in experiment [4] it was 58.6%; in experiment [5] it was 48.1%; in experiment [6] it was 128%. Besides, the growth in experiment [7] was 83.1%; in experiment [8], 94.3%; in experiment [9], 96.7%; in experiment [10], 74.8%; in experiment [11], 88.7%; in experiment [12], 77.6%. Besides, the growth in [13] is 55%; in [14], 108%; in [15] it was 95.1%; in experiment [16], 87.7%; in [17], 82%; in [18], 27.3%. Moreover, the growth in experiment [19] was 62.7%.

The values above are taken from PubChem BioAssay (NCI).
